Consider 6 molecules from PubChem BioAssay (NCI).

Among the test systems are HCT-15 colon; HT29 colon; SNB-75 CNS; SNB-19 CNS; U251 CNS; PC-3 prostate; SK-MEL-5 melanoma; UACC-62 melanoma; LOX IMVI melanoma; SK-MEL-28 melanoma; SK-MEL-2 melanoma; EKVX NSCLC; SN12C renal; UO-31 renal; TK-10 renal; ACHN renal; CAKI-1 renal; A498 renal; CCRF-CEM leukemia; MOLT-4 leukemia.
Experiment in all cases: NCI-60 one-dose screen, 48 h (100 = growth as untreated, 0 = no growth, -100 = all killed)
Common to all, as to conditions: 10 µM unless noted

Each structure is given as a SMILES string. Several values for one entry are separate records, joined by “and”; a condition that tells them apart may be missing. Equal values may be shown once. About 83,000 compounds went through this panel and 20% of them were active in at least one assay; those are over-represented in the sample as a whole.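 Each cell line was grown in a 96-well plate and treated with one concentration of compound for 48 hours. Values below 10 were considered active.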 Activity calls are given as the source filed them.

For `COc1ccccc1/C=C/C(=O)/C=C/c1ccccc1OC`, the growth is -2.72% (active) and -27.6% (active) with HCT-15 colon; -42.7% (active) and -16.4% (active) with HT29 colon; 45.2% (inactive) and 12.6% (inactive) in the assay on SNB-75 CNS; 33.5% (inactive) and 38.5% (inactive) in the assay on SNB-19 CNS; -81% (active) and -40.1% (active) in the assay with U251 CNS; 0.508% (active) and 17% (inactive) in the assay on PC-3 prostate. Further, the growth is -89.4% (active) and -77% (active) with SK-MEL-5 melanoma; -61.6% (active) and -64.3% (active) in the assay on UACC-62 melanoma; -60.1% (active) and -53.8% (active) in the assay on LOX IMVI melanoma; -58.9% (active) and -57.8% (active) in the assay with SK-MEL-28 melanoma; 2.6% (active) and 1.3% (active) with SK-MEL-2 melanoma; 12.6% (inactive) in the assay with EKVX NSCLC. The growth in the assay with SN12C renal was -27.2% (active) and -3.57% (active); in the assay on UO-31 renal it was -89.9% (active) and -54.9% (active); with TK-10 renal, -11.8% (active) and 0.143% (active); in the assay with ACHN renal, -62.5% (active) and -84.2% (active); in the assay with CAKI-1 renal, 17.5% (inactive) and 4.88% (active); in the assay with A498 renal, -48.3% (active) and 22.8% (inactive). Moreover, the growth is 15.5% (inactive) and 6.56% (active) with CCRF-CEM leukemia; 14.8% (inactive) and 12.1% (inactive) with MOLT-4 leukemia.
`O=C(c1cccc(Br)c1)N1CCN(c2ccnc3cc(Cl)ccc23)CC1`: the growth is 90.3% (inactive) in the assay with HCT-15 colon; 81.7% (inactive) with HT29 colon; 117% (inactive) in the assay on SNB-75 CNS; 85.1% (inactive) in the assay on SNB-19 CNS; 78.2% (inactive) in the assay on U251 CNS; 79% (inactive) in the assay on PC-3 prostate. In addition, the growth in the assay with SK-MEL-5 melanoma was 82.2% (inactive); in the assay with UACC-62 melanoma it was 70.1% (inactive); in the assay on LOX IMVI melanoma, 102% (inactive); in the assay on SK-MEL-28 melanoma, 95.7% (inactive); in the assay with SK-MEL-2 melanoma, 85.7% (inactive); with EKVX NSCLC it was 87.5% (inactive). The growth with SN12C renal is 94% (inactive); in the assay with UO-31 renal it was 63.6% (inactive); with TK-10 renal, 75.8% (inactive); in the assay with ACHN renal, 90.6% (inactive); in the assay with CAKI-1 renal, 79% (inactive); in the assay on A498 renal, 34.1% (inactive). The growth in the assay on CCRF-CEM leukemia is 87.3% (inactive); in the assay with MOLT-4 leukemia it was 87.8% (inactive).
With `COc1ccc2c(c1)c(-c1nc(-c3c[nH]c4c(Cl)nccc34)cs1)cn2C`, the growth with HCT-15 colon is 64.3% (inactive); in the assay with HT29 colon it was 84% (inactive); in the assay with SNB-75 CNS it was 82.9% (inactive); in the assay on SNB-19 CNS, 105% (inactive); in the assay on U251 CNS, 86.5% (inactive); in the assay on PC-3 prostate, 72.6% (inactive). Also, the growth was 45.4% (inactive) in the assay on SK-MEL-5 melanoma; 87.8% (inactive) in the assay on UACC-62 melanoma; 80% (inactive) in the assay on LOX IMVI melanoma; 105% (inactive) in the assay with SK-MEL-28 melanoma; 108% (inactive) in the assay on SK-MEL-2 melanoma; 34.8% (inactive) in the assay on EKVX NSCLC. Besides, the growth in the assay on SN12C renal was 95.9% (inactive); in the assay on UO-31 renal, 90.8% (inactive); in the assay with TK-10 renal, 35.7% (inactive); in the assay with ACHN renal, 85.4% (inactive); in the assay with CAKI-1 renal, 98.7% (inactive); with A498 renal, 94.7% (inactive). The values for the growth in the assay with CCRF-CEM leukemia and in the assay on MOLT-4 leukemia were 93.7% (inactive) and 85% (inactive), respectively.
Turning to `O=C(/C=C/C12c3ccccc3C(c3ccccc31)C1C(=O)NC(=O)C12)c1ccncc1` (stereo not given), the growth with HCT-15 colon is 4.66% (active); in the assay with HT29 colon it was 12.1% (inactive); with SNB-75 CNS it was 13.7% (inactive); in the assay with SNB-19 CNS, 14.5% (inactive); in the assay with U251 CNS it was 7.81% (active); in the assay on PC-3 prostate, 20.8% (inactive). Further, the growth is 27.6% (inactive) with SK-MEL-5 melanoma; 23.4% (inactive) in the assay with UACC-62 melanoma; -10.7% (active) in the assay with LOX IMVI melanoma; 24.7% (inactive) in the assay on SK-MEL-28 melanoma; 46.6% (inactive) with SK-MEL-2 melanoma; 80.6% (inactive) in the assay with EKVX NSCLC. Besides, the growth in the assay with SN12C renal is 7.85% (active); with UO-31 renal, 26.5% (inactive); with TK-10 renal, 17.5% (inactive); in the assay on ACHN renal, 23.7% (inactive); in the assay on CAKI-1 renal it was 43.9% (inactive); in the assay with A498 renal, 87.4% (inactive). For the same molecule, the growth was -12.7% (active) in the assay with CCRF-CEM leukemia and 1.28% (active) in the assay on MOLT-4 leukemia.
`CCN(CC)/C([O-])=c1\cccc\c1=C1\N=C(c2ccccc2)N=C1[n+]1ccc(-c2ccccc2)cc1`: the growth is 101% (inactive) with HCT-15 colon; 106% (inactive) in the assay on HT29 colon; 93.7% (inactive) in the assay on SNB-75 CNS; 99.5% (inactive) with SNB-19 CNS; 97.7% (inactive) with U251 CNS; 92.8% (inactive) with PC-3 prostate. For the same molecule, the growth with SK-MEL-5 melanoma is 93.8% (inactive); in the assay on UACC-62 melanoma, 93.6% (inactive); with LOX IMVI melanoma it was 91.6% (inactive); with SK-MEL-28 melanoma, 106% (inactive); with SK-MEL-2 melanoma, 78.1% (inactive); in the assay on EKVX NSCLC it was 93.4% (inactive). The growth is 89.5% (inactive) in the assay with SN12C renal; 37.1% (inactive) with UO-31 renal; 102% (inactive) in the assay on TK-10 renal; 95.8% (inactive) with ACHN renal; 99.9% (inactive) with CAKI-1 renal; 96% (inactive) in the assay with A498 renal. The growth with CCRF-CEM leukemia is 84.6% (inactive); in the assay on MOLT-4 leukemia, 88% (inactive).
As to `CN1C(=O)/C(=C/c2ccc(C(=O)Nc3ncc(Cc4ccccc4Cl)s3)cc2)SC1=S`, the growth is 42.1% (inactive) in the assay on HCT-15 colon; 69.5% (inactive) with HT29 colon; 69.4% (inactive) with SNB-75 CNS; 83.3% (inactive) with SNB-19 CNS; 89.4% (inactive) in the assay with U251 CNS; 77.6% (inactive) in the assay with PC-3 prostate. In addition, the growth is 62.4% (inactive) with SK-MEL-5 melanoma; 18.1% (inactive) in the assay on UACC-62 melanoma; 45.1% (inactive) in the assay on LOX IMVI melanoma; 74.8% (inactive) with SK-MEL-28 melanoma; 101% (inactive) in the assay on SK-MEL-2 melanoma; 75.6% (inactive) with EKVX NSCLC. Moreover, the growth was 68.6% (inactive) in the assay with SN12C renal; 63.5% (inactive) in the assay with UO-31 renal; 83.6% (inactive) in the assay with TK-10 renal; 52.1% (inactive) in the assay with ACHN renal; 34.1% (inactive) with CAKI-1 renal; 60.7% (inactive) with A498 renal. For the same molecule, the growth in the assay with CCRF-CEM leukemia was 73.7% (inactive); in the assay with MOLT-4 leukemia, 82.1% (inactive).
